Read-out in assay [1]: Monokine induced gamma interferon (MIG), CXCL9 (gene 4283)
Put plainly: BSK_hDFCGF_MIG: BioMAP Diversity Plus: hDFCGF Assay for Monokine induced gamma interferon (MIG) Biomarker Activity (AID 2283063). To be noted: primary human foreskin fibroblasts; actives raise or lower the signal. The procedure, abridged: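 Fibroblasts (human foreskin, primary) dosed, 24 h, MIG by ELISA; fit bidirectional vs DMSO.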

Read-out in assay [2]: Vascular cell adhesion molecule 1 (VCAM1), VCAM1 (gene 7412)
Nature of the assay: BSK_hDFCGF_VCAM1: BioMAP Diversity Plus: hDFCGF Assay for Vascular cell adhesion molecule 1 (VCAM1) Biomarker Activity (AID 2283065).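 On AC50: VCAM-1 protein level quantified by ELISA after 24 h chemical exposure.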 To be noted: primary human foreskin fibroblasts; actives raise or lower the signal. The procedure, abridged: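 ELISA read-out of VCAM-1 on human skin fibroblasts, 24 h post-dose; gain or loss of signal fitted bidirectionally against DMSO baseline.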

Read-out in assay [3]: Plasminogen activator inhibitor-1 (PAI1), SERPINE1 (gene 5054)
Put plainly: BSK_hDFCGF_PAI1: BioMAP Diversity Plus: hDFCGF Assay for Plasminogen activator inhibitor-1 (PAI1) Biomarker Activity (AID 2283066). The settings on record: primary human foreskin fibroblasts; actives raise or lower the signal. Summed up:
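Primary dermal fibroblasts (human foreskin), hDFCGF system; compound 24 h; PAI-1 by ELISA; bidirectional fit vs DMSO control.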

Read-out in assay [4]: Intercellular Adhesion Molecule 1 (ICAM1), ICAM1 (gene 3383)
Put plainly: BSK_KF3CT_ICAM1: BioMAP Diversity Plus: KF3CT Assay for Intercellular Adhesion Molecule 1 (ICAM1) Biomarker Activity (AID 2283067). To be noted: primary human keratinocytes with fibroblasts; actives raise or lower the signal. The procedure, abridged:
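ELISA readout of ICAM-1; KF3CT human skin co-culture (keratinocytes + foreskin fibroblasts), 24 h post-dose; gain/loss fit vs DMSO baseline.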

Read-out in assay [5]: Interferon-gamma inducible Protein 10 (IP10), CXCL10 (gene 3627)
Nature of the assay: BSK_KF3CT_IP10: BioMAP Diversity Plus: KF3CT Assay for Interferon-gamma inducible Protein 10 (IP10) Biomarker Activity (AID 2283068). To be noted: primary human keratinocytes with fibroblasts; actives raise or lower the signal. The procedure, abridged:
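ELISA read-out of IP-10 after 24 h chemical dosing of human skin primary co-culture (keratinocytes, foreskin fibroblasts). Gain or loss of signal relative to DMSO, bidirectional curve fit.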

The nature of assay [6]: BSK_KF3CT_SRB: Viability Assessment in the BioMAP Diversity Plus: KF3CT Assay (AID 2283069).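 Further: total protein by sulforhodamine B staining as a cytotoxicity measure; read 24 h after compound addition.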 To be noted: primary human keratinocytes with fibroblasts. Summed up: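 Human keratinocyte and foreskin fibroblast co-culture exposed to chemical for 24 h. Total protein measured in parallel cultures by 0.1% sulforhodamine B staining after 10% TCA fixation, read at 560 nm; bidirectional fit relative to DMSO.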

Read-out in assay [7]: TIMP metallopeptidase inhibitor 2 (TIMP2), TIMP2 (gene 7077)
Nature of the assay: BSK_KF3CT_TIMP2: BioMAP Diversity Plus: KF3CT Assay for TIMP metallopeptidase inhibitor 2 (TIMP2) Biomarker Activity (AID 2283071). To be noted: primary human keratinocytes with fibroblasts; actives raise or lower the signal. Summed up: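 Cells: human keratinocytes co-cultured with foreskin fibroblasts. Treat with chemical, 24 h. Measure TIMP-2 by ELISA; fit curves bidirectionally vs DMSO baseline.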

Read-out in assay [8]: Transforming growth factor beta 1 (TGFb1), TGFB1 (gene 7040)
Put plainly: BSK_KF3CT_TGFb1: BioMAP Diversity Plus: KF3CT Assay for Transforming growth factor beta 1 (TGFb1) Biomarker Activity (AID 2283072). The settings on record: primary human keratinocytes with fibroblasts; actives raise or lower the signal. Summed up:
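Primary human skin cells (keratinocytes, foreskin fibroblasts) were co-cultured, exposed to test chemical and sampled at 24 h. TGF-b1 levels were measured by ELISA and fitted bidirectionally relative to DMSO.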

Read-out in assay [9]: C-C motif chemokine 2 (Homo sapiens) (UniProt P13500)
Put plainly: BSK_KF3CT_MCP1: BioMAP Diversity Plus: KF3CT Assay for Monocyte Chemoattractant Protein 1 (MCP1/CCL2) Biomarker Activity (AID 2283073). The settings on record: primary human keratinocytes with fibroblasts; actives raise or lower the signal. Summed up: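 KF3CT skin co-culture (keratinocytes/foreskin fibroblasts), 24 h post-dose; MCP-1 by ELISA; gain/loss of signal fit bidirectionally vs DMSO baseline.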

Read-out in assay [10]: Matrix Metallopeptidase 9 (MMP9), MMP9 (gene 4318)
Nature of the assay: BSK_KF3CT_MMP9: BioMAP Diversity Plus: KF3CT Assay for Matrix Metallopeptidase 9 (MMP9) Biomarker Activity (AID 2283074).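 On AC50: MMP9 protein level quantified by ELISA in the co-culture.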 The settings on record: primary human keratinocytes with fibroblasts; actives raise or lower the signal. The procedure, abridged: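 Human keratinocyte and foreskin fibroblast co-culture exposed to chemicals for 24 h; MMP9 biomarker measured by ELISA, bidirectional fitting relative to DMSO; cytotoxicity tracked by SRB total protein staining in parallel cultures.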

Read-out in assay [11]: urokinase plasminogen activator (uPA), PLAU (gene 5328)
Nature of the assay: BSK_KF3CT_uPA: BioMAP Diversity Plus: KF3CT Assay for urokinase plasminogen activator (uPA) Biomarker Activity (AID 2283075). To be noted: primary human keratinocytes with fibroblasts; actives raise or lower the signal. Summed up: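 Primary human keratinocyte/foreskin fibroblast co-culture exposed to chemical; uPA measured by ELISA at 24 h. Bidirectional fit versus DMSO, with parallel SRB total-protein staining for cytotoxicity.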

Read-out in assay [12]: CD40, CD40 (gene 958)
Put plainly: BSK_LPS_CD40: BioMAP Diversity Plus: LPS Assay for CD40 Biomarker Activity (AID 2283076). To be noted: primary human HUVEC with PBMC; actives raise or lower the signal. The procedure, abridged: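 ELISA readout of CD40 in HUVEC/PBMC co-culture (BSK_LPS system), 24 h post-dosing; bidirectional curve fit, DMSO baseline; parallel SRB total-protein staining for cytotoxicity.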

Read-out in assay [13]: Interleukin-8 (IL8), CXCL8 (gene 3576)
Nature of the assay: BSK_LPS_IL8: BioMAP Diversity Plus: LPS Assay for Interleukin-8 (IL8) Biomarker Activity (AID 2283078). The settings on record: primary human HUVEC with PBMC; actives raise or lower the signal. Summed up: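 HUVEC + PBMC co-culture, LPS-activated; test chemicals dosed, IL-8 read by ELISA at 24 h. Bidirectional curve fit vs DMSO baseline (gain or loss of signal).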

Assay [14] can be described thus: BSK_LPS_SRB: Viability Assessment in the BioMAP Diversity Plus: LPS Assay (AID 2283079).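 Further: total protein by sulforhodamine B absorbance as a cytotoxicity measure; measured one day after compound addition; fitted in both directions against DMSO so loss or gain of signal counts.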 The settings on record: primary human HUVEC with PBMC. The procedure, abridged:
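HUVEC + PBMC co-culture, LPS-stimulated; compound 24 h. 10% TCA fix, 0.1% SRB stain, A560. Bidirectional fit vs DMSO.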

Read-out in assay [15]: Interleukin-1 alpha (IL1a), IL1A (gene 3552)
Put plainly: BSK_LPS_IL1a: BioMAP Diversity Plus: LPS Assay for Interleukin-1 alpha (IL1a) Biomarker Activity (AID 2283080). The settings on record: primary human HUVEC with PBMC; actives raise or lower the signal. The procedure, abridged:
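HUVEC/PBMC co-culture, LPS system; 24 h after dosing; IL-1a by ELISA; gain or loss of signal fitted bidirectionally vs DMSO baseline.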

Read-out in assay [16]: Monocyte Chemoattractant Protein-1 (MCP1), CCL2 (gene 6347)
Put plainly: BSK_LPS_MCP1: BioMAP Diversity Plus: LPS Assay for Monocyte Chemoattractant Protein-1 (MCP1) Biomarker Activity (AID 2283081).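 On AC50: secreted MCP-1 protein quantified by ELISA in culture supernatant.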 To be noted: primary human HUVEC with PBMC; actives raise or lower the signal. Summed up:
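ELISA read-out of MCP-1 after 24 h chemical dosing of a human umbilical vein endothelial cell/peripheral blood mononuclear cell co-culture stimulated with LPS. Gain or loss of signal fitted relative to DMSO controls.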

The nature of assay [17]: BSK_LPS_PGE2: BioMAP Diversity Plus: LPS Assay for Prostaglandin E2 (PGE2) Biomarker Activity (AID 2283082).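 On AC50: secreted prostaglandin E2 measured by ELISA in LPS-stimulated co-culture.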 To be noted: primary human HUVEC with PBMC; actives raise or lower the signal. The procedure, abridged:
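LPS-activated HUVEC/PBMC co-culture; cmpd dosed, 24 h; PGE2 by ELISA; bidirectional fit vs DMSO; SRB (0.1%, TCA-fixed, 560 nm) in parallel plates for overt cytotox.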

Read-out in assay [18]: E-selectin (Homo sapiens) (UniProt P16581)
Nature of the assay: BSK_LPS_Eselectin: BioMAP Diversity Plus: LPS Assay for Eselectin Biomarker Activity (AID 2283077). To be noted: primary human HUVEC with PBMC; actives raise or lower the signal. The procedure, abridged:
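ELISA readout of E-selectin, 24 h post-dose, HUVEC + PBMC co-culture (LPS system). Gain or loss of signal vs DMSO baseline, bidirectional fit.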

Read-out in assay [19]: Interleukin-1 alpha (IL1a), IL1A (gene 3552)
Put plainly: BSK_KF3CT_IL1a: BioMAP Diversity Plus: KF3CT Assay for Interleukin-1 alpha (IL1a) Biomarker Activity (AID 2283070). To be noted: primary human keratinocytes with fibroblasts; actives raise or lower the signal. The procedure, abridged: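 Primary human keratinocyte plus foreskin fibroblast co-culture, dosed and measured at 24 h in 96-well plates. IL-1a level quantified by ELISA; bidirectional fit relative to DMSO.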

This passage reports outcome and AC50 results from PubChem BioAssay (EPA / NIEHS).

Molecules are shown by their SMILES. Activity calls are given as the source filed them. How the source made its calls: active means hit-call score of the fitted dose curve at least 0.9, where 1 is the maximum; inactive means score below 0.9.

Chain of E-selectin (Homo sapiens) (P16581 whole entry, looked up): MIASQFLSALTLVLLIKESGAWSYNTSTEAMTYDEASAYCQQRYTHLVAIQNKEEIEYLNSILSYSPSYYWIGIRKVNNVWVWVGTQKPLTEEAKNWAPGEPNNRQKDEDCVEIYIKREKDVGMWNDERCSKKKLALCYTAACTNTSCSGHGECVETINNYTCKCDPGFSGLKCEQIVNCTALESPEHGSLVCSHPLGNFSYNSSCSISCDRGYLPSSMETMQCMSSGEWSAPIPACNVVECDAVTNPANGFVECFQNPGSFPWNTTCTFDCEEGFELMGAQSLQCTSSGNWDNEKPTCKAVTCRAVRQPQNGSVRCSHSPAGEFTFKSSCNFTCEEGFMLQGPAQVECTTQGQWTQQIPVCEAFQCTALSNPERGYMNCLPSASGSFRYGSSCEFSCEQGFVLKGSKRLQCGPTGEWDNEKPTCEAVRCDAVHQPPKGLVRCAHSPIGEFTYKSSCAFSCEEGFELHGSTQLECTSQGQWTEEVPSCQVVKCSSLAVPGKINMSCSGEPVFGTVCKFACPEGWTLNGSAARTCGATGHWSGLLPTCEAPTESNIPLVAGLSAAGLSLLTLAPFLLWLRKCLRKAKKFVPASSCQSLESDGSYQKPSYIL

Consider `CC(O)CN(CCN(CC(C)O)CC(C)O)CC(C)O` (stereo not given), for which the result in [1], in assay [2], in [3], in assay [4], in assay [5] and in assay [6] was inactive. Besides, the result in assay [7], in assay [8], in assay [9], in assay [10], in assay [11] and in assay [12] was inactive. Besides, the result in [13], in [14], in assay [15], in assay [16] and in [17] was inactive.

Take `CC/C(=C\C(=N/O)C(N)=O)C(C)[N+](=O)[O-]` (stereo not given): the outcome in assay [1], in assay [2], in assay [3], in [4], in assay [5] and in assay [6] was inactive. Besides, the result in assay [7], in assay [8], in assay [9], in assay [10], in assay [11] and in [12] was inactive. The result in assay [18], in [13], in assay [14], in assay [15] and in assay [16] was inactive.

One may read the AC50 as the concentration giving half of the maximal activity seen. For the compound `CC(C)c1cccc(C(C)C)c1N1C(=O)c2ccc(O)cc2C1=O`, the AC50 in assay [1] is 31.9 µM (active); in [2], 13.8 µM (active); in [3], 22 µM (active); in [5] it was 26 µM (active); in [6], 29.1 µM (active); in assay [19], 30.9 µM (active). The AC50 was 29.2 µM (active) in assay [7]; 29.4 µM (active) in assay [8]; 23.2 µM (active) in assay [10]; 36.7 µM (active) in [11]; 8.13 µM (active) in assay [12]; 17.4 µM (active) in assay [14]. Besides, the AC50 in [16] was 34.8 µM (active). Also, the result in assay [4], in assay [9], in assay [13], in assay [15] and in assay [17] was inactive.

With `CCOCCO`, the result in [1], in assay [4], in [5], in assay [6], in assay [19] and in assay [7] was inactive. Also, the result in [8], in assay [9], in assay [10], in assay [11], in [12] and in [18] was inactive. Also, the outcome in assay [13], in [14], in assay [15] and in [17] was inactive.

`COc1ccc(/C=C/S(=O)(=O)NC(=O)c2ccc(C)cc2Cl)cc1`: the result in assay [1], in [2], in assay [3], in [4], in assay [6] and in [7] was inactive. For the same compound, the result in [8], in assay [9], in assay [10], in [11], in assay [12] and in assay [18] was inactive. In addition, the outcome in [13], in assay [14] and in [15] was inactive. The AC50 in assay [5] is 32.6 µM (active).

On to `COc1ccc(-n2nc(C(F)F)cc2-c2ccc(S(C)=O)cc2)cc1` (stereo not given), for which the result in assay [1], in assay [2], in [3], in assay [4], in [5] and in assay [6] was inactive. The outcome in assay [19], in assay [7], in assay [8], in assay [9], in assay [10] and in assay [11] was inactive. The outcome in assay [13] and in [14] was inactive. The AC50 in assay [12] was 1.7 µM (active); in assay [15], 4.92 µM (active); in assay [17], 0.342 µM (active).

Consider `Cc1[nH]cnc1C[C@H]1CCc2c(C)c3ccccc3n2C1=O`, for which the outcome in [1], in assay [2], in assay [3], in assay [4], in [5] and in assay [6] was inactive. In addition, the outcome in assay [19], in assay [7], in [8], in assay [9], in assay [10] and in [11] was inactive. The result in assay [15] and in assay [17] was inactive. In addition, the AC50 is 27.8 µM (active) in assay [12], 24.3 µM (active) in assay [13] and 26.2 µM (active) in assay [14].

In the case of `CNCc1ccc(NC(=O)c2c[nH]c3c2C(=O)CCC3)cc1`, the result in assay [1], in assay [2], in [3], in [4], in [5] and in assay [6] was inactive. The outcome in [7], in assay [8], in [9], in assay [10], in assay [11] and in assay [12] was inactive. Also, the result in assay [13], in assay [14], in assay [15], in assay [16] and in assay [17] was inactive.
